# Test results as given in the supplement of paper PMC3334620.
# In all, about 33,000 sequences were measured (“E-score (-0.5 to 0.5)”: median about -0.043, highest 2% from about 0.37 on). The full list was thinned out, with the highest values kept by preference.
# Target: T1, Upc2 (UniProt Q12151)
# T1 sequence: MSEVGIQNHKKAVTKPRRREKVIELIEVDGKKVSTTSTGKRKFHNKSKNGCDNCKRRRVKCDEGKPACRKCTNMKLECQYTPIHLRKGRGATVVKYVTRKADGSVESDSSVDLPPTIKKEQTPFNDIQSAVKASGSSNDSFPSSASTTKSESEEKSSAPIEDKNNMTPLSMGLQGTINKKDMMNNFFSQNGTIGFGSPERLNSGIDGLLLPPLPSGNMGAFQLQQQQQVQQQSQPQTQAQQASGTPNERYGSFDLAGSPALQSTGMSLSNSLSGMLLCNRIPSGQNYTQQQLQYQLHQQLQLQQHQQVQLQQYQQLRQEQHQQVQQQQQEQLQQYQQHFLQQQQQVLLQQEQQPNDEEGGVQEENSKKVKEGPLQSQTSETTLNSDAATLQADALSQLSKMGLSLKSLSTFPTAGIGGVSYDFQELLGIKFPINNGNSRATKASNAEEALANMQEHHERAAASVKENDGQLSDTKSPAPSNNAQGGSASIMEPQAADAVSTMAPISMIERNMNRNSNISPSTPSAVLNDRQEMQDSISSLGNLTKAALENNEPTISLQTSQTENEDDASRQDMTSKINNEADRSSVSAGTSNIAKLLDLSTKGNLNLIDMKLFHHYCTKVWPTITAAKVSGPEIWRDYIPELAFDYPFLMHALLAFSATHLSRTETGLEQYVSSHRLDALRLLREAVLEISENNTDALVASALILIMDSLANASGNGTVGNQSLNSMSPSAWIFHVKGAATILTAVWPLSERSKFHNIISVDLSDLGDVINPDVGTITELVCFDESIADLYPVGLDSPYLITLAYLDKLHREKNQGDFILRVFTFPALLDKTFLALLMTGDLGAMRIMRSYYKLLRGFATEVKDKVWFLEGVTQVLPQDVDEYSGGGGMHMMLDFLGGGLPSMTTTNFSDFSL
# Experiment: PBM E-score (8-mer binding enrichment) (E-score (-0.5 to 0.5)); higher = stronger / more preferred TF binding
# Conditions: protein concentration: 200 nM; construct: GST-full length
# In short: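 For each ungapped eight-base word taken together with its reverse complement, the Universal PBM Analysis Suite assigned an E-score. Binding data came from GST-tagged yeast transcription factors, applied at about 100-200 nM, on universal all-10-mer Agilent arrays made double-stranded by primer extension. Fluorescent anti-GST marked bound protein, and scans were normalised with masliner.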
row,Sequence,PBM E-score
1,CGCTACAG,-0.105
2,CGCTGGAA,-0.186
3,CAACGACC,0.221
4,GTTTACAA,0.164
5,GCTCGTAC,0.477
6,AGTACGCA,-0.0414
7,ATATATCC,0.0459
8,GCACGACC,-0.2
9,ATTACGAA,0.339
10,GCTACTCC,-0.242
11,AGGGAACA,-0.22
12,ATCGTAAA,0.448
13,AGTATAAG,0.261
14,CACCATGC,-0.295
15,AACAGGTC,0.056
16,ATGTTTAA,0.067
17,GGAACGCA,0.174
18,GCGTTTGA,0.151
19,CGTTAACA,0.274
20,CGTTTGGA,0.428
21,GGATTGTA,0.107
22,GGTATATA,0.152

row,Sequence,PBM E-score
1,ACCGAGCT,0.186
2,AGCTTTAC,0.192
3,GCCGGGTA,-0.143
4,GCTTACGA,0.421
5,AGAACGTC,-0.066
6,CGGTACGC,0.324
7,GATACGGC,0.324
8,GTACGGCA,0.364
9,ATAATTGC,-0.037
10,AATACCGC,-0.131
11,ACTCGCCC,-0.205
12,TCACGACA,-0.138
13,GCCCTCGC,0.219
14,CGTTACGA,0.417
15,ACCGTCGA,-0.191
16,GCAGTTAA,0.0277
17,AAACGGGC,0.395
18,CTACGCTA,-0.04
19,GCTCGTCC,-0.249
20,ATTGGTTA,-0.0342
21,ACCCTGGC,-0.206
22,TAAACGTA,0.407

row,Sequence,PBM E-score
1,TAAGTAAA,-0.00508
2,CGTCGATA,-0.028
3,CTAAACTC,0.0155
4,GGTACACC,0.0641
5,GTCGCTTA,0.396
6,CCGCACTC,0.195
7,CCGAACCA,-0.127
8,GGTCCCCA,-0.24
9,AGTACAGC,-0.156
10,CCTGCTTC,-0.109
11,CTACGGAC,-0.0487
12,GAACGAGC,0.465
13,AACTGGTG,-0.163
14,ATAACGTG,0.0885
15,AGCTGCAT,-0.108
16,AAGATCAT,0.0203
17,TACATCGA,0.038
18,ACTTATCG,0.00736
19,CATATACG,0.463
20,CATACGGC,0.383
21,CCGTCGCG,0.132
22,ATAAACGG,0.434

row,Sequence,PBM E-score
1,CGATCGAA,0.24
2,ACGAACCG,0.378
3,AGAATAGA,-0.17
4,AAAGGGCC,-0.285
5,GGTACGAC,0.475
6,TAACGAAA,0.334
7,CTCAACAC,-0.0233
8,GCGAATTA,0.179
9,CACGATCA,-0.0545
10,AACGATAA,0.381
11,ACGAGTAA,0.348
12,CACGTAAG,0.105
13,CCGCATAC,0.197
14,AGGCCGTA,0.355
15,ACGATCGT,0.438
16,GAACGGTA,0.283
17,CACGATGA,0.169
18,ACATCGTA,0.425
19,CTTAGATA,-0.0328
20,CGCAACGC,0.0437
